Laboratory results from PubChem BioAssay (NCATS).
Results filed as inconclusive are left out. Calls of active or inactive are those of the source. Calls come from the whole dose curve; as a rule, active = well fitted cell-killing curve with a large enough effect; inconclusive = small, poorly fitted or top-dose-only effect, or effect the other way; inactive = no such curve, though single readings can be large or run the other way.

Experiments:
[1] = Quantitative High-Throughput drug screen in 47 multiple myeloma cell lines against the NCATS MIPE library collection: OPM1_PLB cell viability assay (AID 1918989); details: CellTiter-Glo, 48 h; series mostly up to 45.8 µM; note: nearly all actives have a fitted effect of over 40% in size
How it was run: (§1)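 MIPE 4.0 approved/investigational drugs; 500 cells/well; 48 h 37 °C humidified 5% CO2; CTG luminescence readout; DMSO = 100%, media = 0% viability.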

[2] = Quantitative High-Throughput drug screen in 47 multiple myeloma cell lines against the NCATS MIPE library collection: SKMM1_PLB cell viability assay (AID 1919863); details: SKMM1 myeloma viability, CellTiter-Glo ATP, 48 h; viability: hits give low values; note: nearly all actives have a fitted effect of over 35% in size
How it was run: as §1

[3] = Quantitative High-Throughput drug screen in 47 multiple myeloma cell lines against the NCATS MIPE library collection: XG1_PLB cell viability assay (AID 1919866); details: CellTiter-Glo ATP, 48 h; series mostly up to 45.8 µM; note: nearly all actives have a fitted effect of over 35% in size
How it was run: as §1

[4] = Quantitative High-Throughput drug screen in 47 multiple myeloma cell lines against the NCATS MIPE library collection: UTMC2_PLB cell viability assay (AID 1919868); details: CellTiter-Glo ATP luminescence, 48 h; series mostly up to 45.8 µM; note: nearly all actives have a fitted effect of over 55% in size
How it was run: as §1

[5] = Quantitative High-Throughput drug screen in 47 multiple myeloma cell lines against the NCATS MIPE library collection: PE2_PLB cell viability assay (AID 1919869); details: PE2_PLB myeloma cells viability, ATP luminescence, 48 h; series mostly up to 45.8 µM; note: nearly all actives have a fitted effect of over 35% in size
How it was run: as §1

[6] = Quantitative High-Throughput drug screen in 47 multiple myeloma cell lines against the NCATS MIPE library collection: XG6_PLB cell viability assay (AID 1919865); details: XG6 myeloma viability, CellTiter-Glo ATP luminescence, 48 h; series mostly up to 45.8 µM; note: nearly all actives have a fitted effect of over 40% in size
How it was run: as §1

[7] = Quantitative High-Throughput drug screen in 47 multiple myeloma cell lines against the NCATS MIPE library collection: VP6_DJ cell viability assay (AID 1919867); details: ATP luminescence, 48 h; series mostly up to 45.8 µM; note: nearly all actives have a fitted effect of over 40% in size
How it was run: as §1

[8] = Quantitative High-Throughput drug screen in 47 multiple myeloma cell lines against the NCATS MIPE library collection: PCM6_Riken cell viability assay (AID 1919870); details: CellTiter-Glo ATP, 48 h; series mostly up to 45.8 µM; note: nearly all actives have a fitted effect of over 30% in size
How it was run: as §1

[9] = Quantitative High-Throughput drug screen in 47 multiple myeloma cell lines against the NCATS MIPE library collection: U266_ATCC cell viability assay (AID 1919864); details: U266 myeloma viability, CellTiter-Glo ATP luminescence, 48 h; series mostly up to 45.8 µM; note: nearly all actives have a fitted effect of over 35% in size
How it was run: as §1

[10] = Quantitative High-Throughput drug screen in 47 multiple myeloma cell lines against the NCATS MIPE library collection: RPMI8226_ATCC cell viability assay (AID 1919871); details: RPMI8226 myeloma viability, CellTiter-Glo ATP luminescence, 48 h; series mostly up to 45.8 µM; note: nearly all actives have a fitted effect of over 30% in size
How it was run: as §1
Potency is the fitted concentration of half-maximal effect.

CCCOc1ccc2nc(NC(=O)OC)[nH]c2c1
active: Potency [1] 0.0187 µM | Potency [2] 0.0093 µM | Potency [4] 0.0209 µM | Potency [5] 0.0469 µM
inactive: Potency [3]

Cc1cc(C2CCCCC2)n(O)c(=O)c1
active: Potency [1] 9.35 µM | Potency [2] 9.35 µM | Potency [6] 8.33 µM | Potency [3] 8.33 µM | Potency [7] 8.33 µM | Potency [5] 8.33 µM | Potency [8] 8.33 µM

O=C(NCC1CCCCN1)c1cc(OCC(F)(F)F)ccc1OCC(F)(F)F (stereo not drawn)
active: Potency [1] 9.35 µM | Potency [9] 9.35 µM | Potency [6] 3.32 µM | Potency [3] 3.32 µM | Potency [7] 3.72 µM | Potency [5] 9.35 µM | Potency [8] 4.69 µM

O=C1CCc2ccc(OCCCCN3CCN(c4cccc(Cl)c4Cl)CC3)cc2N1
inactive: viability [2] 132%
active: Potency [1] 18.7 µM | Potency [3] 23.5 µM

Cc1ccc(S(=O)(=O)NC(=O)NN2CC3CCCC3C2)cc1 (stereo not drawn)
active: Potency [1] 20.9 µM | Potency [9] 20.9 µM | Potency [6] 20.9 µM | Potency [3] 23.5 µM | Potency [7] 23.5 µM | Potency [8] 20.9 µM

CN1CCC(=C2c3ccccc3CCc3sccc32)CC1
inactive: viability [2] 99.6% | Potency [6] | Potency [5]
active: Potency [1] 18.7 µM | Potency [3] 18.7 µM | Potency [10] 16.6 µM

O=C1c2ccccc2-c2n[nH]c3cccc1c23
inactive: Potency [1] | Potency [9]

CC[C@]1(O)C[C@H]2CN(CCc3c([nH]c4ccccc34)[C@@](C(=O)OC)(c3cc4c(cc3OC)N(C=O)[C@H]3[C@@](O)(C(=O)OC)[C@H](OC(C)=O)[C@]5(CC)C=CCN6CC[C@]43[C@@H]65)C2)C1
inactive: Potency [6]
active: Potency [1] 0.0053 µM | Potency [2] 0.0053 µM | Potency [4] 0.0093 µM | Potency [10] 0.0093 µM

COc1ccccc1N1CCN(CCN(C(=O)C2CCCCC2)c2ccccn2)CC1
inactive: Potency [1] | viability [2] 126% | Potency [4]
active: Potency [6] 1.48 µM | Potency [3] 7.43 µM | Potency [7] 5.9 µM

COCCCOc1ccnc(CS(=O)c2nc3ccccc3[nH]2)c1C (stereo not drawn)
active: Potency [6] 10.5 µM | Potency [7] 4.69 µM
inactive: Potency [1] | Potency [9] | Potency [3] | Potency [5] | Potency [8] | Potency [10]

O=C(O)CCNC(=O)c1ccc(N=Nc2ccc(O)c(C(=O)O)c2)cc1
inactive: Potency [1] | Potency [6] | Potency [3] | Potency [7] | Potency [5] | Potency [8]
active: Potency [9] 13.2 µM

c1ccc2[nH]c(-c3cscn3)nc2c1
inactive: Potency [1] | viability [2] 120% | Potency [6] | Potency [3] | Potency [7] | Potency [5] | Potency [8] | Potency [10]

O=C(O)c1cccnc1Nc1cccc(C(F)(F)F)c1
inactive: Potency [1] | viability [2] 127% | Potency [6] | Potency [3] | Potency [4] | Potency [8] | Potency [10]
active: Potency [7] 3.32 µM

CNC[C@@H](O)[C@@H](O)[C@H](O)[C@H](O)CO
inactive: Potency [1] | Potency [9] | Potency [6] | Potency [3]

Nc1nc(N)c(N=O)c(OCC2CCCCC2)n1
active: Potency [1] 7.43 µM | Potency [9] 16.6 µM | Potency [6] 2.96 µM | Potency [3] 4.69 µM | Potency [7] 2.96 µM | Potency [4] 5.26 µM | Potency [5] 9.35 µM | Potency [8] 5.26 µM

CC(C)(S)[C@@H](N)C(=O)O
inactive: Potency [1] | viability [2] 133% | Potency [6] | Potency [3] | Potency [7] | Potency [5] | Potency [8]

COc1cc(OC)c(C(=O)CCCN2CCCC2)c(OC)c1
inactive: Potency [1] | Potency [9] | Potency [6] | Potency [3] | Potency [5]

CC1=C(C)C(=O)C(C(CCCCCC(=O)O)c2ccccc2)=C(C)C1=O (stereo not drawn)
inactive: viability [2] 86.2% | Potency [6] | Potency [3]
active: Potency [1] 14.8 µM | Potency [7] 3.72 µM | Potency [8] 2.09 µM

O=P(O)(O)C(O)(Cn1ccnc1)P(=O)(O)O
active: Potency [7] 6.45 µM
inactive: Potency [1] | viability [2] 138% | Potency [6] | Potency [5] | Potency [8] | Potency [10]

CC1(C)NC(=O)N(c2ccc([N+](=O)[O-])c(C(F)(F)F)c2)C1=O
inactive: Potency [1] | Potency [9] | Potency [6] | Potency [3] | Potency [7]

Cc1nc(Nc2ncc(C(=O)Nc3c(C)cccc3Cl)s2)cc(N2CCN(CCO)CC2)n1
active: Potency [1] 0.833 µM | Potency [9] 16.6 µM | Potency [6] 0.0332 µM | Potency [3] 16.6 µM | Potency [7] 0.0662 µM | Potency [5] 3.32 µM

CCCc1cc(=O)[nH]c(=S)[nH]1
inactive: Potency [1] | viability [2] 115% | Potency [3] | Potency [7] | Potency [5] | Potency [8]

Nc1ncn([C@H]2C[C@H](O)[C@@H](CO)O2)c(=O)n1
inactive: Potency [7]
active: Potency [1] 8.33 µM | Potency [2] 5.9 µM | Potency [6] 0.833 µM | Potency [3] 0.264 µM

COC(=O)C1=C(C)NC(C)=C(C(=O)OC(C)C)C1c1cccc2nonc12 (stereo not drawn)
active: Potency [1] 26.4 µM | Potency [9] 3.72 µM | Potency [6] 5.9 µM | Potency [3] 11.8 µM | Potency [7] 26.4 µM | Potency [5] 20.9 µM

CC1=C(C(=O)O)N2C(=O)[C@@H](NC(=O)[C@H](N)C3=CCC=CC3)[C@H]2SC1
inactive: Potency [1] | viability [2] 126% | Potency [3] | Potency [5] | Potency [10]
